Sampled rows, rich in hits. Any-hit rate of the full collection: about 5.7%.
KB-V1 cytotox: kills drug-selected multidrug resistant KB-V1 cells | Potency, µM (top dose mostly 46.1 µM), hits mostly cytotoxic | KB-V1 MDR cells viability, CellTiter-Glo, 72 h | 3.4% of 400,000 active; also: potency is read from the fitted curve at half-maximal effect; nearly all actives have a fitted effect of over 60% in size
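Cytotoxicity via CellTiter-Glo luminescence after 72 h compound exposure at 37 degrees C. Cells: drug-selected KB-V1 line, DMEM phenol-red free plus 10% FBS. Compounds tested at multiple concentrations; normalized data fitted to concentration-effect curves.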
Giardia kill: kills Giardia lamblia. Giardia lamblia trophozoite viability. activity change, % at 7.66 µM, hits read low. 0.15% of 340,000 active; in the data active = activity change below about -80%; inconclusive = between about -30% and that limit;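 also: parasites exposed to compound for two days anaerobically before the ATP read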
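Viability, read as ATP luminescence: trophozoites at 100 cells/well, compound added, 48 hrs anaerobic at 37 deg C, then 15-30 min room-temperature development before reading.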
Nrf2 inh: Nrf2 pathway inhibition; A549 ARE-Fluc reporter, luciferase luminescence, 18-24 h; Potency, µM (series often up to 46 µM), inactives show at the top dose activity change, negative = inhibition, hits mostly inhibitors; 2.1% of 360,000 active; also: potency is read from the fitted curve at half-maximal effect; nearly all actives have a fitted effect of over 60% in size
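Nrf2 activity is the BugLite luminescence, read 15 min after reagent at room temperature, following CellTiter-Fluor cytotoxicity readout (30 min, 37C). Compound titrations were applied for 18-24 h to 5000 A549 ARE_Fluc cells/well in 5% FBS OPTI-MEM.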
A549 tox: counter-screen for Nrf2 inhibitors: cytotoxicity in A549 cells; A549 ARE-Fluc cells, CellTiter-Fluor viability, 18-24 h; 0.16% of 390,000 active; Potency, µM (top dose mostly 46 µM), for inactives: top-dose activity change, negative = cytotoxicity, actives largely listed as inhibitors; also: potency is read from the fitted curve at half-maximal effect
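A549 ARE_Fluc cells in 5% FBS OPTI-MEM were exposed to compounds in concentration-response for 18-24 h at 37 deg C. Viability was read by CellTiter-Fluor fluorescence (Ex 405/Em 525) after 30 min, before the luciferase read.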
KB-3-1 cytotox: KB-3-1 parental cell cytotoxicity | KB-3-1 viability, CellTiter-Glo ATP luminescence, 72 h | Potency, µM (highest dose often 46.1 µM), usual class: cytotoxic | 1.4% of 400,000 active; also: potency is read from the fitted curve at half-maximal effect; nearly all actives have a fitted effect of over 60% in size
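Viability of parental KB-3-1 cells, measured by CellTiter-Glo luminescence, followed a 72 h incubation at 37 °C with pinned compounds in phenol-red-free DMEM containing 10% FBS.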
PI4K2A block: inhibitors of human PI4K2A. activity change, negative = inhibition, % at 76.9 µM. Q9BTU6. AID 1346378. purified PI4K2A, ADP-Glo luminescence, 1 h; active compounds read low. 0.13% of 420,000 active; in the data active = activity change below about -50%; inconclusive = mostly about -30% to -49%;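 also: -100% = wells without enzyme as full effect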
Target sequence (Q9BTU6 whole entry, looked up): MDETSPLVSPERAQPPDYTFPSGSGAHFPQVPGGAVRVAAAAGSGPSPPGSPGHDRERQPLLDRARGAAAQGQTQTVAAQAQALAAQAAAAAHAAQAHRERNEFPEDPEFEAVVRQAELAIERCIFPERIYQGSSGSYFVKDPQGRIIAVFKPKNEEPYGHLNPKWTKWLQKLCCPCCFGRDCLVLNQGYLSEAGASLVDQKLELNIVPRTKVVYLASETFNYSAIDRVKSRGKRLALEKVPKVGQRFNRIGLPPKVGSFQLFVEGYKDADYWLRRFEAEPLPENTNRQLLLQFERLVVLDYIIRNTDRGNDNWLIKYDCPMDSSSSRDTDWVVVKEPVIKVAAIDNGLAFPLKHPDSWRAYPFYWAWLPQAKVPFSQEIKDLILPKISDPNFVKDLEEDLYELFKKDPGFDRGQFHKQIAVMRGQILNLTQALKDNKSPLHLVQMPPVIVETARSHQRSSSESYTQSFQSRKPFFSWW
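Compounds are screened against recombinant PI4K2A using PI as substrate and ATP, the latter dispensed at 300 microM. Reactions run one hour at ambient temperature before ADP-Glo detection; full inhibition defined by wells lacking enzyme.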
Active calls of the source: *. Unless noted, calls follow the shape of the dose curve; as a rule, active = well fitted curve in the direction sought with a large enough effect; inconclusive = small, poorly fitted or top-dose-only effect, or another doubt; inactive = no such curve, though single readings can be large; an effect the other way counts as inactive or inconclusive. Unless noted, % is scaled to controls: 0 for no effect and ±100 for the full control effect.

How did COc1ccc(NC(=O)c2ccc(COCC(F)(F)C(F)F)cc2)cc1OC do in these assays?
KB-V1 cytotox: inconclusive; Giardia kill: 18; Nrf2 inh: -22%; A549 tox: -5%; KB-3-1 cytotox: inactive; PI4K2A block: -2

How did CN(Cc1ccc(OC(F)F)cc1)C(=O)/C=C/c1ccc(S(=O)(=O)N2CCOCC2)cc1 do in these assays?
KB-V1 cytotox: inactive; Giardia kill: -30; Nrf2 inh: 23µM*; A549 tox: 0%; KB-3-1 cytotox: inactive; PI4K2A block: -4

What do the screens show for `Cc1cccc(-n2ncc3c(NCc4ccccn4)ncnc32)c1`?
KB-V1 cytotox: inactive; Giardia kill: 19; A549 tox: -2%; KB-3-1 cytotox: inactive; PI4K2A block: 4

How did O=C(Nc1nnc(C2CC2)o1)c1ccc(S(=O)(=O)N2CCCCC2)cc1 do in these assays?
KB-V1 cytotox: inactive; Giardia kill: 11; Nrf2 inh: inconclusive; A549 tox: -6%; KB-3-1 cytotox: inconclusive; PI4K2A block: 0

Results for Cc1ccc(N2CC3=C(C2=O)C(c2ccc(Br)cc2)NC(=O)N3C)cc1 (stereo not given) ?
KB-V1 cytotox: inconclusive; Nrf2 inh: 1%; A549 tox: 1%; KB-3-1 cytotox: inactive; PI4K2A block: -5

Results for COc1ccc(-n2cc3c(-c4cccc(Br)c4)nnc(C)c3n2)cc1 ?
KB-V1 cytotox: inactive; Giardia kill: inconclusive; Nrf2 inh: 21%; A549 tox: 13%; KB-3-1 cytotox: inactive; PI4K2A block: -3

How did COC(=O)c1ccc(S(=O)(=O)N2CCC(NC(=O)CCc3ccccc3)CC2)cc1 do in these assays?
PI4K2A block: -3

How did O=C(Nc1ccc2nc3n(c(=O)c2c1)CCCCC3)c1c(F)ccc([N+](=O)[O-])c1F do in these assays?
KB-V1 cytotox: 16µM*; Giardia kill: -20; Nrf2 inh: 11%; A549 tox: inconclusive; KB-3-1 cytotox: 2.3µM*; PI4K2A block: 10

Results for Cc1nnsc1NC(=O)OCc1ccc(C(C)(C)C)cc1 ?
KB-V1 cytotox: inactive; Giardia kill: 22; Nrf2 inh: 10µM*; A549 tox: -14%; KB-3-1 cytotox: inactive; PI4K2A block: -14

How did O=C(COc1ccccc1)NCC(c1ccco1)N1CCN(c2ccccc2F)CC1 (stereo not given) do in these assays?
KB-V1 cytotox: 15µM*; Giardia kill: -15; Nrf2 inh: 7%; A549 tox: -6%; KB-3-1 cytotox: inconclusive; PI4K2A block: -3

What do the screens show for `CC(=O)Nc1ccc(-c2ccnc3c2CC(C(=O)NCC2CCOCC2)O3)cc1` (stereo not given)?
KB-V1 cytotox: inactive; KB-3-1 cytotox: 5.8µM*; PI4K2A block: 2

What do the screens show for `Cc1c(N)cccc1C(F)(F)F`?
PI4K2A block: 2

Results for O=S(=O)(c1ccc(SCCOc2ccc(Br)cc2)nc1)N1CCCC1 ?
KB-V1 cytotox: inactive; Giardia kill: 3; Nrf2 inh: 16µM*; A549 tox: 3%; KB-3-1 cytotox: inactive; PI4K2A block: 1

Results for CCOc1cc(Br)ccc1S(=O)(=O)NCc1ccccc1 ?
KB-V1 cytotox: 15µM*; Giardia kill: -9; Nrf2 inh: 1%; A549 tox: 12%; KB-3-1 cytotox: inactive; PI4K2A block: 1

How did COC(=O)[C@]12C[C@H](CC(=O)NCc3cccc(C(F)(F)F)c3)C(=O)N(Cc3cccc4ccccc34)C1=C[C@H](C1CCCC1)O[C@@H]2C do in these assays?
PI4K2A block: -1

What do the screens show for `O=C(Nc1cccc(Br)c1)c1ccc(CN2CCc3ccccc3C2)cc1`?
KB-V1 cytotox: inconclusive; Giardia kill: 5; Nrf2 inh: 8.2µM*; A549 tox: -18%; KB-3-1 cytotox: inconclusive; PI4K2A block: 5

Results for O=[N+]([O-])c1cc(S(=O)(=O)C(F)(F)F)ccc1N1CCN(c2ccccc2)CC1 ?
KB-V1 cytotox: inactive; Giardia kill: 2; Nrf2 inh: inconclusive; A549 tox: -6%; KB-3-1 cytotox: inactive; PI4K2A block: 5

From PubChem BioAssay
